Results published in PubChem BioAssay AID488890 (Southern Research Specialized Biocontainment Screening …, 2010).
Among all 320,000 compounds or so, about 1,300 (0.41%) were called active. Roughly 3% stayed inconclusive and do not appear here. How the calls were made is not given here. A selection follows. Measured potencies and affinities stand elsewhere.

Assay: growth inhibition of non-replicating M. tuberculosis (AID 488890);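 further: plate controls were DMSO cells for no effect and high antibiotic wells for full effect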
Settings: Mycobacterium tuberculosis non-replicating, at 25 µM, stronger effect = higher value

Structure (SMILES)	inhibition [%]
COc1ccccc1CN(C)C(=O)COC(=O)c1ccc(Cl)nc1	73.1
COCCn1nnnc1CN1CCN(C(=O)c2ccco2)CC1	-9.84
CC(NC(=O)c1cccs1)C(S)c1ccccc1 (stereo unspecified)	13.2
CN(CC(=O)Nc1ccccc1Br)C(=O)CCc1ccccc1	6.37
COC(=O)c1ccc(N2C(=O)CC(N(C)CCc3ccc(OC)c(OC)c3)C2=O)cc1 (stereo unspecified)	-11.7
O=C(Nc1ncnc2c1CCC2)C12CC3CC(CC(C3)C1)C2	-0.8
CC(C)(C)c1ccc(NNC(=O)C2CCC2)cc1	23.3
COc1cc(NC(=O)c2ccc([N+](=O)[O-])o2)ccc1NC(=O)c1cccs1	44
O=C(Nc1cccc(NC(=O)c2cccs2)c1)c1ccc(Br)o1	40.6
COc1ccc(C(=O)C2CCCN(C(=O)c3cccc(Cl)c3F)C2)cc1OC (stereo unspecified)	8.33
Cc1cccnc1NC(=O)c1ccc2c(c1)NC(=O)C(C)S2 (stereo unspecified)	-14.1
Cc1ccc(SCC(=O)Nc2cc(S(=O)(=O)N3CCCCC3)ccc2C)cc1	29.3
O=C(Cn1nc(-c2ccccc2F)ccc1=O)Nc1ccc(S(=O)(=O)N2CCCCCC2)cc1	30.3
O=C1CCC/C(=N\NC(=O)COc2ccc(Cl)cc2)C1	2.35
O=C(NN=C1CCCC1)c1ccc(Cl)cc1	-5.56
O=C1OC(/C(=C\Nc2ccc(F)cc2F)[N+](=O)[O-])c2ccccc21 (stereo unspecified)	-5.17

Structure (SMILES)	inhibition [%]
O=C1OC(/C(=C\Nc2ccccc2)[N+](=O)[O-])c2ccccc21 (stereo unspecified)	-1.48
CC(C)(C)c1cc(NCCCn2ccnc2)n2ncc(-c3ccccc3)c2n1	73.1
CC(C)(C)c1cc(NCCCn2ccnc2)n2ncc(-c3ccc(Cl)cc3)c2n1	67.9
CCOC(=O)c1ccc(N2CN(CC)CNC2=S)cc1	51.5
OC(CCc1cccc(Cl)c1)c1cccs1 (stereo unspecified)	75.1
CCO[C@H]1OC(C(=O)N2CCN(Cc3ccc4c(c3)OCO4)CC2)=C[C@@H](C)[C@@H]1CCCO	-18
COc1ccccc1CCNC(=O)c1ccoc1C	3.23
COc1ccccc1OCCNC(=O)c1ccc(C)o1	-13.1
CCOC(=O)c1cc(C(=O)NC(C)c2ccccc2)c(=O)[nH]c1C (stereo unspecified)	-20.4
CC(C)(C)NC(=O)COC(=O)c1cc(Br)ccc1Cl	63.1
CC(C)NC(=O)COC(=O)c1cc(Br)ccc1Cl	75.9
CNC(=O)COC(=O)c1cc(F)c(F)cc1Cl	19.5
COC(=O)CNC(=O)COC(=O)c1cc(F)c(F)cc1Cl	42.5
Cc1ccc(C)c(NC(=O)C2CC3CCC2C3)c1 (stereo unspecified)	15.3
CC(C)(C)OC(=O)C[C@@H]1C/C=C\C[C@@H](CC(=O)N(CCO)Cc2ccccc2)C(=O)N[C@H](Cc2c[nH]c3ccccc23)COC1=O	67
